Screening data as filed in PubChem.
In the library only some 0.45% were active in any assay of this set; here they are far more common.
CXXC DNA block: MLL CXXC-DNA interaction inhibition; Q03164; MLL-CXXC / FITC-HOXA9 DNA fluorescence polarization; Potency, µM (titrated, usually from 115 µM), for the others: at the top dose activity change, negative = inhibition, usual class: inhibitors; 290,000 compounds, 0.037% hits; active = well fitted inhibition curve with a large enough effect in the polarisation, with a control signal flat, not every such curve was filed as active; inconclusive = small, poorly fitted or top-dose-only effect, or effect the other way, or a change in a side signal; inactive = no such curve, though single readings can be large or run the other way; the % refers to the polarisation; also: potency is read from the fitted curve at half-maximal effect
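Purified MLL-CXXC (added from a 7 uM solution) was preincubated 5 min at ambient with pinned compounds in 50 mM Tris-HCl pH 7.5, 50 mM NaCl, 1 mM DTT, 0.05% BSA. Fluorescein-labeled HOX-A9 DNA (50 nM solution) followed, 30 min, then polarization read.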
S-ASM inh: blocks human secretory acid sphingomyelinase | 340,000 compounds, 0.006% hits | P17405 | AID 504937 | placental ASM, HMU-PC fluorogenic substrate, 60 min | Potency, µM (titrated, usually from 57.5 µM), inactives show top-dose activity change, negative = inhibition, actives largely listed as inhibitors; active = well fitted inhibition curve with a large enough effect; inconclusive = small, poorly fitted or top-dose-only effect; inactive = no such curve, though single readings can be large or run the other way; also: potency is read from the fitted curve at half-maximal effect
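qHTS format. ASM enzyme prepared from human placenta hydrolyses the fluorogenic substrate HMU-PC0 (9 uM final) over 60 min at 37 °C after a 10 min compound preincubation.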
MBNL1-CUG inh: MBNL1-poly(CUG) RNA binding inhibition | Q9NR56 | TR-FRET MBNL1-His/biotin-(CUG)12 binding, 665/545 ratio | Potency, µM (highest dose often 57.5 µM), inactives show at the highest dose activity change, negative = inhibition, hits mostly inhibitors | 280,000 compounds, 0.036% hits | AID 2675; active = well fitted inhibition curve with a large enough effect in the signal ratio, with a control signal flat, not every such curve was filed as active; inconclusive = small, poorly fitted or top-dose-only effect, or effect the other way, or a change in a side signal; inactive = no such curve, though single readings can be large or run the other way; the % refers to the signal ratio; also: potency is read from the fitted curve at half-maximal effect; % is scaled to controls: 0 for no effect and ±100 for the full control effect
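MBNL1-His + Biotin-(CUG)12, cpd titration 92 nM–58 uM; Tb anti-His Ab 0.055 ng/ul, SA-XL665 5 nM (final); 60 min RT; ratiometric 665/545 nm, Ex 340 nm; normalized to buffer and full-complex controls.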
Menin MLL FP TR: inhibitors of human menin-MLL interaction, mutant MLL peptide. 270,000 compounds, 0.23% hits. O00255. Menin + Texas Red MLL mutant peptide, fluorescence polarization. Potency, µM (doses to about 61.6 µM), for inactives: at the top dose FP activity change, negative = inhibition, actives largely listed as inhibitors; active = well fitted inhibition curve with a large enough effect in the polarisation, with a control signal flat, not every such curve was filed as active; inconclusive = small, poorly fitted or top-dose-only effect, or effect the other way, or a change in a side signal; inactive = no such curve, though single readings can be large or run the other way; the % refers to the polarisation; also: potency is read from the fitted curve at half-maximal effect; % of control where 0% means no effect
Target sequence (O00255 whole entry, looked up): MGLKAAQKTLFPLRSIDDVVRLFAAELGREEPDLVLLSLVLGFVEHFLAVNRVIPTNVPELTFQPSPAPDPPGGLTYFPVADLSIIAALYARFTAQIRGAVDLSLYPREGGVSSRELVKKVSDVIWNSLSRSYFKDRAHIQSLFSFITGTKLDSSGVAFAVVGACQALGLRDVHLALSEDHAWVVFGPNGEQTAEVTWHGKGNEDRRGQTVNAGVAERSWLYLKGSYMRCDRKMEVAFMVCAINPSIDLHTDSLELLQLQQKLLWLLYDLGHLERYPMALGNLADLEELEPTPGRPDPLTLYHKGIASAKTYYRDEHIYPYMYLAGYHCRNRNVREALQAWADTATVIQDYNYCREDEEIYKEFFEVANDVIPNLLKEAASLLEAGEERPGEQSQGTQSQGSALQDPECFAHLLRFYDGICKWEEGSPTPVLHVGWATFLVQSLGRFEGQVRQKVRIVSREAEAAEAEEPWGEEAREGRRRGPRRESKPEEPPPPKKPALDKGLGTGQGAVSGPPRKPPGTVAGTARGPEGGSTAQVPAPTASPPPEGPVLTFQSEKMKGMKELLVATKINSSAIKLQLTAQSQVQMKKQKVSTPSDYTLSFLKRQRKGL
Menin MLL FP FL: displaces fluorescein MLL peptide from human menin; Fluorescence polarization, fluorescein-MLL peptide displacement from menin; FP activity change, % at 61.4 µM; 290,000 tested, under 10 active; AID 1766; active = well fitted curve in the direction sought with a large enough effect in the polarisation, not every such curve was filed as active; inconclusive = small, poorly fitted or top-dose-only effect, or effect the other way, or a change in a side signal; inactive = no such curve, though single readings can be large or run the other way; the % refers to the polarisation; also: % of control where 0% means no effect
Akt phos inh: Akt phosphorylation inhibition; AID 651550; activity change, % for hits at 50 µM; Neuro2A IGF-stimulated pAkt S473 HTRF, 20 min; active compounds read low; 360,000 compounds, 0.32% hits; in the data active = activity change below about -80%; inconclusive = mostly about -51% to -80%; also: % is scaled to controls: 0 for no effect and ±100 for the full control effect
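Neuro2A cells (4,500/well, DMEM with 0.5% FBS) were treated with compound at a single 50 µM final concentration, stimulated with 6 nM IGF for 20 min at 37 °C, and lysed. Phospho-Akt Ser473 was read by HTRF as 665/615 ratio ×10^4.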
An asterisk follows results filed as active; i = inactive; ? = inconclusive; . = not tested or not shown.

SMILES	CXXC DNA block	S-ASM inh	MBNL1-CUG inh	Menin MLL FP TR	Menin MLL FP FL	Akt phos inh
CC1(C)C(C(N)=O)C(=O)NC(=O)C1C(N)=O (stereo not drawn)	.	.	.	.	.	i
CCn1cc([N+](=O)[O-])c(C(=O)Nc2cc(C)on2)n1	-3%	4%	?	-5%	1	-113%*
CCOC(=O)c1ccc(NC(=O)CCc2nc(-c3ccccc3)no2)cc1	9%	-21%	-11%	?	3	-101%*
COc1ccc(N2C(N)=NC(N)=NC23CCCC3)cc1	-16%	0%	-4%	14%	3	-106%*
Cc1nnc(NC(=O)C2c3ccccc3Oc3ccccc32)s1	-1%	2%	-2%	-1%	1	i
Cc1c(C(=O)Nc2ccc(Cl)cc2)c2ccccn2c1C(=O)c1ccc(F)cc1	18%	3%	-11%	5%	-1	-110%*
Cc1ccc(NCc2ccccc2O)cc1	-9%	-1%	0%	12%	0	i
COc1cccc(C(C#N)N2CCCCC2)c1O (stereo not drawn)	7%	5%	-8%	2%	-2	i
O=C(/C=C/Nc1ccc(OC(F)(F)F)cc1)C(F)(F)F	-5%	5%	-6%	.	3	-127%*
Cc1cccc(NC(=S)NCCN2CCOCC2)c1	12%	9%	?	1%	-1	i
COc1ccc2nc(NC(=O)c3ccoc3C)sc2c1	24%	1%	6%	18%	-1	-110%*
N#CC(C(=O)NCc1ccccc1)c1nc2ccccc2nc1N1CCCC1 (stereo not drawn)	?	177%	20%	9%	?	-84%*
Cc1cc(C)c2nc3c(c(C(=O)O)c2c1)CCC3	-5%	3%	-2%	-5%	3	i
CCCCNS(=O)(=O)c1ccc(OC)c(Cl)c1Cl	-1%	1%	2%	-15%	0	.
CCCOc1cccc(C(=O)Nc2cc(NC(=O)c3ccco3)ccc2OC)c1	2%	-15%	-2%	16%	2	-107%*
CC1=C(C(N)=O)C(c2ccccn2)n2nc(SCc3ccccc3Cl)nc2N1 (stereo not drawn)	14%	1%	6%	16%	5	i
COc1ccc(C(C(=O)NC2CCCC2)N(C(=O)c2ccco2)c2ccc3c(c2)OCO3)cc1OC (stereo not drawn)	-8%	7%	-2%	-21%	0	-109%*
CC(=O)Nc1ccc(NC(=O)CSc2nc(N)c(NC(=O)c3ccccc3F)c(=O)[nH]2)cc1	28%	-1%	-5%	.	.	i
c1ccc(CCNc2ccnc3cc4ccccc4cc23)cc1	?	i	?	22µM*	-21	i
COC(=O)c1cc(S(=O)(=O)N2CCOCC2)ccc1Sc1ccccc1N	-11%	-8%	-14%	-23%	0	-99%*
N#CCCn1cc(C=C(C#N)C#N)c(-c2ccc(Cl)cc2)n1	4%	-3%	-4%	50%	?	i
COc1cccc(C(=O)N[C@@H](CCSC)c2nc3ccccc3[nH]2)c1	-2%	2%	-20%	0%	-1	i
COc1cc2c(C#N)c(N3CCOCC3)nc(N)c2c(N)n1	6%	294%	-11%	0%	1	?
CCCOC(=O)NCCCN(C)C	.	.	.	7%	0	.
COc1ccc(/C=N/NC(=O)c2ccc(-n3cnnn3)cc2)cc1	.	42%	.	.	.	i
COC1OC(COC(=O)c2ccccc2)C(OC(=O)c2ccccc2)C1OC(=O)c1ccccc1 (stereo not drawn)	1%	-4%	15%	19%	1	i
O=C(NCc1ccc2c(c1)OCO2)c1nc(S(=O)(=O)Cc2ccccc2F)ncc1Cl	62%	1%	6%	27%	5	.
CC(C)OP(=O)(c1ccc(N(C)C)cc1)C(O)c1ccc(N(C)C)cc1 (stereo not drawn)	15%	-11%	-1%	10µM*	2	i
CC(=O)Nc1ccc(N(C)C)cc1[N+](=O)[O-]	-2%	-1%	?	3%	0	-109%*
